Screens as filed in PubChem.
PRC2 inh – inhibitors of human EZH2/PRC2 methyltransferase | hit rate 0.35% among 57,000 | inhibition, % at 12.5 µM | PRC2 H3K27 methylation, DELFIA TRF, 1 h;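 active = mean inhibition of replicates at least 50% and every single replicate also reaching 50%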;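 note: dimethyl H3K27 on biotinylated H3 21-44 peptide detected by antibody; plate controls were median neutral control wells for no effect and median positive control wells for full effect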
Target sequence (Q15910 whole entry, looked up): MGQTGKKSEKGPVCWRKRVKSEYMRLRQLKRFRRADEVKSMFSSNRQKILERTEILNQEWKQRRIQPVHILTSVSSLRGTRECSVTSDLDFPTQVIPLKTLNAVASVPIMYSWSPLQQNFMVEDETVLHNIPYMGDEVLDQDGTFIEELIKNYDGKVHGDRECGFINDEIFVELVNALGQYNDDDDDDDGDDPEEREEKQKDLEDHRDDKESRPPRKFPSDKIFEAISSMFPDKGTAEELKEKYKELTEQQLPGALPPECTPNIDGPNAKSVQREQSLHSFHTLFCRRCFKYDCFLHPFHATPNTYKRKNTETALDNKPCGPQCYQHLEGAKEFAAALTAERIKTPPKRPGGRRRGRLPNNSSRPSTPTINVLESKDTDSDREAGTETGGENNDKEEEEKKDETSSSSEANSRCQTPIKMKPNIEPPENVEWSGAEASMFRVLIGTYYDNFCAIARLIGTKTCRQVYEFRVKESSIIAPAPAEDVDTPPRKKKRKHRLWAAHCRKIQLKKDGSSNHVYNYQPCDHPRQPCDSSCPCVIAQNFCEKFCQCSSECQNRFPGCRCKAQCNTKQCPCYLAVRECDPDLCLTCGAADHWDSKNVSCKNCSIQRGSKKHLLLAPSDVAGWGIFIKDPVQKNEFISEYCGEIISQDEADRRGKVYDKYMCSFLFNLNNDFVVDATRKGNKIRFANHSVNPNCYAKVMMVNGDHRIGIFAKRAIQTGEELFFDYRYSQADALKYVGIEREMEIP
Active calls of the source: *. The full list was thinned out, with hits kept by preference.

SMILES | PRC2 inh
NC(CC(=O)O)c1cccc([N+](=O)[O-])c1 (stereo unspecified) | 2
O=C(NO)c1cccc(C(=O)N/N=C/c2ccc(O)c3ccccc23)c1 | -3
COc1cc2c(cc1NC(=O)COc1ccc(Br)cc1Cl)oc1ccccc12 | -6
O=C(NO)c1cccc(C(=O)N/N=C/c2cccc(O)c2O)c1 | 79*
Cc1ccccc1NC(=O)C1CC=CCC1C(=O)O (stereo unspecified) | -6
COc1ccc(OCc2nc3ccccc3n2Cc2c(F)cccc2Cl)cc1 | 28
O=C(CCCCCC(=O)N/N=C/c1cc(O)ccc1O)NO | 0
Cc1ccccc1OCC(=O)Nc1ccccc1C(=O)N1C(C)CCCC1C (stereo unspecified) | -11
CC1CC(=O)C2=C(C1)C(Cl)C(O)C1(O)C2C(=O)c2cccc(O)c2C1O (stereo unspecified) | -2
C=CCOC(=O)C1=C[C@H](c2csc3ccccc23)C[C@H](OCc2ccc(CO)cc2)O1 | 59*
NC(=O)[C@@H]1[C@H]2C(=O)O[C@H](c3ccccc3)[C@H](c3ccccc3)N2[C@H](c2ccc(OCCO)cc2)[C@@]12C(=O)Nc1ccc(C#CC3(O)CCCCCC3)cc12 | -29
O=C(O)CCCC[C@@H]1SC[C@@H]2NC(=O)N[C@@H]21 | 99*
O=C(CCCCC(=O)N/N=C/c1cccc(O)c1O)NO | 4
O=C(CN1C(=O)c2ccccc2C1=O)Nc1ccc(S(=O)(=O)N2CCCCCC2)cc1 | -5
CS(=O)(=O)N(CC(=O)Nc1ccccc1Sc1ccccc1)c1cccc(C(F)(F)F)c1 | 31
O=C(CNS(=O)(=O)c1ccccc1)Nc1ccc(Cl)c(C(F)(F)F)c1 | 0
COc1ccc(C#Cc2ccc3c(c2)[C@]2(C(=O)N3)[C@H](c3ccccc3OCCO)N3[C@H](c4ccccc4)[C@H](c4ccccc4)OC(=O)[C@H]3[C@@H]2C(N)=O)cc1 | -38
COc1ccc2c(=O)ccoc2c1 | 8
CC(=O)Nc1ccc(NC(=O)CN(c2ccc(Cl)c(C(F)(F)F)c2)S(C)(=O)=O)cc1 | -27
CC(C)(C)c1ccc(OCC(=O)Nc2ccc(C(=O)Nc3ccccc3C(=O)O)cc2)cc1 | 64*
COC(=O)c1cc(NC(=O)CSc2nc(Nc3ccccc3)nc(N3CCOCC3)n2)ccc1Cl | 4
CCCCCCCC/C=C/CCCCCCCC(=O)NCCO | -16
CS(=O)(=O)N(CC(=O)Nc1ccc(F)cc1)c1cccc(Br)c1 | 11
O=C(CCCCC(=O)N/N=C/c1ccc(O)c(O)c1O)NO | 76*
O=C(NC1CCCC1)c1c(NC(=O)c2cc(-c3ccccn3)nc3ccccc23)sc2c1CCC2 | -10
SMILES | PRC2 inh
Cc1cc(C)nc(NS(=O)(=O)c2ccc(NC(=O)c3ccc(-c4ccccc4)cc3)cc2)n1 | 56*
CC1OC(Oc2cc(O)c3c(=O)cc(-c4ccc(O)cc4)oc3c2C2OC(CO)C(O)C(O)C2O)C(O)C(O)C1O (stereo unspecified) | 2
COC(=O)CCCCCCC(=O)N/N=C/c1cc(O)ccc1[N+](=O)[O-] | 10
Cc1cc(-c2nc3ccccc3s2)ccc1NC(=O)COc1ccccc1[N+](=O)[O-] | -19
Cc1ccc2c(CC(=O)Nc3cccc([N+](=O)[O-])c3)coc2c1C | 51*
Fc1ccccc1-c1nnc(SCc2ccc(Br)cc2)n1Cc1ccco1 | 79*
N#Cc1c(-c2ccccc2)nc(SCC(=O)Nc2cccc(C(F)(F)F)c2)[nH]c1=O | 39
CCCCN(CCCC)c1ccc(/C=N/NC(=O)c2ccccc2O)cc1 | 19
COc1ccc([Si](C)(C)[C@@H]2[C@@H](CCO)O[C@]3(C(=O)N(c4ccccc4)c4ccccc43)[C@H]2C)cc1 | 51*
Cc1ccc(Cl)cc1NC(=O)CSc1cc(C)c2cccc(C)c2n1 | 17
CCCC#Cc1cnc2c(c1)C(=O)N([C@H](C)CO)C[C@H](C)[C@@H](CN(C)C(=O)CN1CCOCC1)O2 | 10
C=C1CC(O)C2C(=C)C(=O)OC2C2C(=C)C(OC3OC(CO)C(O)C(OC(=O)/C=C/c4ccc(O)c(O)c4)C3O)CC12 (stereo unspecified) | 76*
O=C(CNS(=O)(=O)c1ccc(Br)cc1)Nc1cccc2ccccc12 | 11
O=C(CSc1nnc(-c2ccncc2)o1)c1cc2ccccc2oc1=O | 8
COc1ccc(S(=O)(=O)N(C)CC(=O)Nc2cccc(Cl)c2C)cc1OC | -5
Cc1ccc2ccc(C(Nc3ccccn3)c3c(F)cccc3Cl)c(O)c2n1 (stereo unspecified) | -14
Cn1c(SCC(=O)Nc2ccc(C(N)=O)cc2)nnc1-c1ccccn1 | 3
COc1ccccc1NC(=O)C(Cc1ccccc1)N1C(=O)C2C3c4ccccc4C(c4ccccc43)C2C1=O (stereo unspecified) | -2
O=S(=O)(Nc1ncccn1)c1ccc(NC(=S)Nc2ccc3c(c2)CCC3)cc1 | -4
COc1cc(NS(=O)(=O)c2ccc(NC(=O)c3cccc4ccccc34)cc2)ncn1 | 7
COC(=O)C(CC#Cc1ccc2c(c1)[C@]1(C(=O)N2)[C@H](C(=O)N2CCCCCCC2)[C@H]2C(=O)O[C@H](c3ccccc3)[C@H](c3ccccc3)N2[C@@H]1c1ccccc1OCCO)C(=O)OC | -10
O=C(CSc1n[nH]c(-c2ccc(Cl)cc2Cl)n1)Nc1cccc(Cl)c1Cl | 32
Cc1cc(C)c(NC(=O)CSc2nc(-c3ccccc3)cc(=O)[nH]2)c([N+](=O)[O-])c1 | -15
O=c1cc(-c2ccc(O)cc2)oc2c(C3OCC(O)C(O)C3O)c(O)c(C3OC(CO)C(O)C(O)C3O)c(O)c12 (stereo unspecified) | 58*
O=C(Nc1ccc(S(=O)(=O)Nc2ncccn2)cc1)c1ccc(-c2ccccc2)cc1 | 28
SMILES | PRC2 inh
O=C(NO)c1ccc(C(=O)N/N=C/c2ccccc2C(=O)O)cc1 | 5
Cc1nc(-c2ccccc2)sc1C(=O)C1C(=O)C(=O)N(CCN(C)C)C1c1cccc([N+](=O)[O-])c1 (stereo unspecified) | -2
Cc1ccc(C)c(NC(=O)CN(c2ccc(F)c(Cl)c2)S(C)(=O)=O)c1 | -5
COC(=O)c1c(NC(=S)NCCn2cc(Br)cn2)sc2c1CCC2 | 14
COc1cccn(Cc2nnc(SCC(=O)c3ccccc3)o2)c1=O | 2
COc1ccc(S(=O)(=O)N(C)CC(=O)Nc2ccc(Br)cc2F)cc1Cl | 10
